Laboratory results published in PubChem BioAssay (NCATS).
Inconclusive results are not listed. Unmarked numbers belong to inactive results. Activity calls are given as the source filed them. Calls come from the whole dose curve; as a rule, active = well fitted activation curve with a large enough effect; inconclusive = small, poorly fitted or top-dose-only effect; inactive = no such curve, though single readings can be large or run the other way. Starred links: 1 amine or outer side, 2 acyl side, 3 side chain; linkers in the order of their positions; H or OH if unused. Positions of bridges follow the written chain, without caps; N, C: chain ends. Non-standard residues stand in square brackets, D forms with d. Residues, ends and D or L forms follow the SMILES beside them. Chains are numbered I, II in the order given. Actinocin(9to1) = Cc1c2oc3c(C)ccc(C(=O)[*:1])c3nc-2c(C(=O)[*:2])c(N)c1=O; NMeV = CN[C@H](C(=O)O)C(C)C; Sar = CNCC(=O)O
Potency is the fitted concentration of half-maximal effect.

The molecules below were run against Cellular tumor antigen p53 (Homo sapiens) (UniProt P04637) (assay: Primary qHTS for small molecule compounds that upregulate eGFP-tagged delta133p53alpha (in N-terminal) cells. (AID 2060322; note: nearly all actives have a fitted effect of over 75% in size;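 for activation: series mostly up to about 56 µM; 0% = DMSO vehicle and 100% = reference activator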)). Conditions: NCI-H358 eGFP-delta133p53alpha fluorescence, 24 h; activation: hits give high values.
Cellular tumor antigen p53 (Homo sapiens), sequence (P04637 whole entry, looked up): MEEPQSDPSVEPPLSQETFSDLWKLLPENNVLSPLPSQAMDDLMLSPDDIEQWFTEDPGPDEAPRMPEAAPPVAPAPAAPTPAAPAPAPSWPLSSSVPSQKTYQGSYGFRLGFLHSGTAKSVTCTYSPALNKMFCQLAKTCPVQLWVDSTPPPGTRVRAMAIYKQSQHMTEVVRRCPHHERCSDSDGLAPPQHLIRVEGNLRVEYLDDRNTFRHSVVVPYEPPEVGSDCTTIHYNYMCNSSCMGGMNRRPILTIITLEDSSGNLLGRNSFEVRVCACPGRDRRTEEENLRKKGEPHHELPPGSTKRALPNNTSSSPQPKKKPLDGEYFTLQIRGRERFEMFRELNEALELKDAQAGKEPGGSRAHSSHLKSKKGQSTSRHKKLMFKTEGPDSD
Summary of the method: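 NCI-H358 cells pre-induced 24 h with 10 ng/ml doxycycline for eGFP-delta133p53alpha, plated dox-free and exposed 24 h at 37C to titrated compounds. Fixed, Hoechst-stained; gated GFP peak intensity by laser scanning cytometry, normalized to DMSO (0%) and 57.5 uM 5-azacytidine (100%).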
`CCCNC(C)C(=O)Nc1c(C)csc1C(=O)OC` (configuration not stated) showed an activation of -37.9%. Work on `CC(=O)NS(=O)(=O)c1ccc(N)cc1` yielded an activation of -1.67%. `O=C1c2ccccc2C(=O)C1c1ccccc1` showed an activation of -12.6%. Work on `CC(=O)OCC(=O)[C@@]1(OC(C)=O)[C@@H](C)C[C@H]2[C@@H]3C[C@H](F)C4=CC(=O)C=C[C@]4(C)[C@@]3(F)[C@@H](O)C[C@@]21C` yielded an activation of 5.08%. `CCCCN1CCCC1C(=O)Nc1c(C)cc(C)cc1C` (configuration not stated) showed an activation of 27.6%. Molecule `Oc1ccccc1` has an activation of -1.69%. `CC(=O)c1cc2ccccc2s1` was tested, and the activation was 6.21%. For `N#CCC(=O)NN`, the activation was 15.9%. `COc1ccccc1N1CCN(CC(O)COc2cc(OC)c(OC)c(OC)c2)CC1` (configuration not stated) gave an activation of -6.21%. Molecule `CCN(CC)CCOC(=O)C1(c2ccccc2)CCCC1` has an activation of 3.35%. In the case of `C[C@@H]1[C@H](O)[C@@H](C)C=CC=CC=CC=CC=CC=CC=C[C@H](O[C@@H]2O[C@H](C)[C@H](O)[C@H](N)[C@@H]2O)C[C@@H]2O[C@](O)(C[C@@H](O)C[C@@H](O)[C@H](O)CC[C@@H](O)C[C@@H](O)CC(=O)O[C@H]1C)C[C@H](O)[C@@H]2C(=O)O`, the activation is reported as -1.15%. In the case of `Cc1c2oc3c(C)ccc(C(=O)N[C@@H]4C(=O)N[C@H](C(C)C)C(=O)N5CCC[C@H]5C(=O)N(C)CC(=O)N(C)[C@@H](C(C)C)C(=O)O[C@@H]4C)c3nc-2c(C(=O)N[C@@H]2C(=O)N[C@H](C(C)C)C(=O)N3CCC[C@H]3C(=O)N(C)CC(=O)N(C)[C@@H](C(C)C)C(=O)O[C@@H]2C)c(N)c1=O` (I: T[dV]P[Sar][NMeV] / II: T[dV]P[Sar][NMeV]; ester I:1-I:C, II:1-II:C; linker I:N-II:N via Actinocin(9to1)), the Potency is reported as 11 nM (active).
